Sampled rows, rich in hits. Any-hit rate of the full collection: about 14%.
USP28 block: human USP28 deubiquitinase inhibition | purified USP28, Ub-rhodamine cleavage fluorescence, 30 min | inhibition, % at 25 µM | Q96RU2 | actives 3% (n = 47,000)
USP10 block: human USP10 deubiquitinase inhibition; Q14694; purified USP10, Ub-rhodamine fluorescence, 60 min; inhibition, % at 20 µM; actives 1.1% (n = 47,000); AID 1645856
USP8 inh: inhibitors of human USP8 deubiquitinase; P40818; purified USP8, Ub-rhodamine cleavage fluorescence, 30 min; inhibition, % at 20 µM; actives 4.2% (n = 47,000)
USP30 inh: blocks human USP30 ubiquitin-rhodamine cleavage; actives 5.3% (n = 47,000); purified USP30, Ub-rhodamine cleavage fluorescence; inhibition, % at 25 µM; AID 1645860
USP17 block: inhibitors of human USP17 deubiquitinase | actives 6.5% (n = 47,000) | purified USP17, Ub-rhodamine cleavage fluorescence, 3 h | AID 1645855 | inhibition, % at 50 µM
Numbers without * were called inactive; . = no result shown. No stated cut-off is given here; in the data, active means inhibition above about 30%; inactive means the rest.

SMILES | USP28 block | USP10 block | USP8 inh | USP30 inh | USP17 block
O=C(CCc1ccc2[nH]ccc2c1)NCc1ccc(F)cc1 | -23.5 | -5.3 | -12.2 | -55.3 | -21.1
Cc1ccc(OC(=O)c2cn(-c3ccccc3)nc2-c2cccnc2)cc1 | -4.1 | 9.6 | -14.4 | 45.1* | 55.4*
COc1ccc(C)cc1NC(=O)c1ccc(N2CCOCC2)nn1 | 9.3 | -4.3 | -25.7 | 54.4* | 51.6*
CCOC(=O)c1noc2ncn(Cc3ccc(F)cc3)c(=O)c12 | -5.1 | 0.7 | -0.9 | -11.1 | -8.7
O=C(COc1cccc(F)c1)NC(Cc1ccccc1)c1nc2ccccc2[nH]1 (centres undefined) | -1.7 | -2.6 | 73.0* | 10.8 | 45.6*
Cc1ccc2nc(NC(=O)/C=C/c3ccc4c(c3)OCO4)sc2c1 | 13.7 | 20.0 | 36.2* | 27.1 | 18.6
NC(=O)c1ccc(-c2csc(N)n2)cc1 | 6.0 | 11.1 | -251.1 | -21.3 | -34.2
COc1ccc(NC(=O)NCCN2CCN(c3ccc(Cl)cc3)CC2)cc1 | 14.0 | 1.5 | -3.3 | 14.5 | 3.0
Cc1cc(=O)[nH]c2c1c(-c1ccccc1)nn2C | 5.4 | 0.4 | -1.3 | 12.9 | 2.6
O=C(CN1CCN(Cc2ccc3c(c2)OCO3)CC1)N1CCCCC1 | 3.9 | -2.0 | 0.3 | 8.1 | -5.9
CCOc1ccc(CNC(=O)CCn2cnc3ccccc3c2=O)cc1 | -5.3 | -1.3 | 63.8* | 3.4 | -105.9
COc1ccc(-c2ocnc2C(=O)Nc2cccc(Cl)c2C)cc1OC | -0.1 | -1.6 | -23.0 | 58.4* | 28.0
COc1ccc(C(=O)Nc2n[nH]c(C)c2-c2cccc(C)c2)c(OC)c1 | 33.6* | 9.3 | 14.0 | 72.2* | 22.7
O=C(CSc1nc(-c2ccccc2)c2ccccc2n1)NCCc1ccccc1 | 29.4 | 10.0 | 3.5 | 17.6 | 31.4*
CCN1CCC2(CC1)CN(C(=O)c1cnn(C)c1C)Cc1cc(C)ccc1O2 | -13.4 | -5.2 | -74.1 | -46.1 | -29.3
O=C(c1ccc(O)cc1)N1CC[C@@H]2[C@H](C1)CN2C(=O)c1ccccc1 | 0.3 | 1.3 | -0.5 | -1.3 | .
Cc1ccc(CN2CC[C@@H]3[C@H]2C(=O)NC[C@H](CCC(=O)N2CCOCC2)N3C)cc1 | 8.9 | -1.0 | 12.1 | -13.0 | -36.7
Cc1nc(SCC(=O)Nc2ccc(Cl)cc2)c2sc3nc4c(cc3c2n1)COC(C)(C)C4 | 0.2 | -0.4 | 1.2 | -27.2 | -2.2
COc1cnc(-c2ccccn2)nc1Sc1ccccc1Cl | 5.0 | 3.4 | -326.3 | 87.2* | 38.8*
O=S1(=O)CCN2C(c3ccc4c(c3)CCCC4)=CSC2=N1 | 26.6 | 0.8 | 11.6 | 18.4 | 19.6
COc1cccc(-c2cc(C(=O)Nc3ccccc3)[nH]n2)c1 | 21.6 | 2.7 | 11.8 | 34.8* | 38.7*
Cc1cc(C(=O)CN2CCN(Cc3ccc4c(c3)OCO4)CC2)c(C)n1-c1ccc2c(c1)OCO2 | 18.1 | -8.3 | 21.1 | -15.6 | 54.6*
CCc1ccc(S(=O)(=O)Nc2ccc(N3CCN(C)CC3)cc2)cc1 | 3.6 | 1.1 | 0.0 | 17.3 | 5.7
Cc1ccc(-c2nc(NC(=O)Nc3ccc(C(F)(F)F)cc3)sc2C)cc1Cl | -1.8 | 13.5 | 6.9 | 5.1 | 32.8*
Cc1cc(=O)n(CC(=O)Nc2ccccc2F)c(N2CCCCC2)n1 | -7.1 | 3.1 | -10.3 | -12.2 | 2.0
SMILES | USP28 block | USP10 block | USP8 inh | USP30 inh | USP17 block
Cc1c(-c2noc(-c3ccco3)n2)nnn1Cc1cccc(F)c1 | 7.5 | 1.5 | 1.1 | -15.7 | -2.5
CN1CC(c2ncn[nH]2)c2cc(C(=O)NC3CCCC3)ccc21 (centres undefined) | 6.4 | 0.1 | -8.9 | 21.1 | -24.6
O=C(c1ccco1)N1CCN=C1SCc1ccccc1F | 74.7* | -1.6 | 0.8 | -2.7 | -12.5
Cc1ccc(-c2nonc2NC(=O)Cc2ccccc2)cc1 | 3.6 | 6.5 | 5.1 | 20.7 | 7.0
CCc1cc2c(NCc3ccc(F)cc3)ncnc2s1 | 13.5 | 1.7 | 18.0 | 26.8 | 32.3*
O=C(O)c1cn2c3c(cccc3c1=O)CCC2 | 2.7 | 1.0 | 29.4 | 2.9 | 5.4
CC(Sc1nnc(-c2ccccc2F)n1CCc1ccccc1)C(=O)N(C)c1ccccc1 (centres undefined) | 7.9 | -1.7 | -7.0 | 15.8 | 4.7
COc1ccc(C2c3c(-c4ccccc4O)n[nH]c3C(=O)N2CCc2ccc(OC)c(OC)c2)cc1 (centres undefined) | -3.3 | 13.9 | 61.0* | 5.0 | 27.5
CCN1C(=O)c2cc(NC(=O)c3ccc(F)cc3)ccc2Oc2ccccc21 | 44.7* | 7.6 | 18.6 | 23.3 | 13.9
Cc1ccc(Cn2c(C(=O)O)c(CNCc3cccc(Cl)c3)c3ccc(C)cc32)cc1 | 32.8* | 24.6 | -7.2 | 43.2* | 12.5

Screening data: PubChem BioAssay, Buhrlage Lab, Dana-Farber Cancer Institute and Novartis Institutes for BioMedical Research (Cambridge, Mass)
